Laboratory results taken from publication PMC7862700, “An all-to-all approach to the identification of sequence-specific readers for epigenetic DNA modifications on cytosine”.

Key:
Experiment in all cases: DAPPL (digital affinity profiling via proximity ligation, sequencing); 10 mM Tris-HCl pH 7.5, 50 mM NaCl, 1 mM DTT, 4% glycerol, room temperature, 30 min; GST-TFs on glutathione beads, 16-mer random dsDNA library, 0.1% formaldehyde crosslink after washing; high values mean tight binding
Details in all cases: protein: recombinant; tags: N-terminal GST; dsDNA, one strand shown
ERF = target: T1, ERF (Homo sapiens, UniProt P50548 1-548)
T1 sequence: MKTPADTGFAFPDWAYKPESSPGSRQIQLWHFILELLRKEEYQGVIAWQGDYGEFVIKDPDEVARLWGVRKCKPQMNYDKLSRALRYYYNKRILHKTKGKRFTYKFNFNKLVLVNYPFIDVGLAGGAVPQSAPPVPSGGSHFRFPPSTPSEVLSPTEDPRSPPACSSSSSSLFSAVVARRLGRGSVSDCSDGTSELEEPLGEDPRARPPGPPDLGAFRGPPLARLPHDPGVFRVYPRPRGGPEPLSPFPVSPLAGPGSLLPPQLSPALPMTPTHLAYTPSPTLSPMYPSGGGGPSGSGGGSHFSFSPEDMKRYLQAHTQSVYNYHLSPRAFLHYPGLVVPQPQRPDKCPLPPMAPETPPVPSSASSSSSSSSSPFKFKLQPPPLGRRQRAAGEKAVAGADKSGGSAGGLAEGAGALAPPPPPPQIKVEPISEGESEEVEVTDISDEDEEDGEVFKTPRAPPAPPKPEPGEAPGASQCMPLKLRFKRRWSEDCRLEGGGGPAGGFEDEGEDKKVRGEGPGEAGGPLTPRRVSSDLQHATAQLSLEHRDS
Method in brief: (§1)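 Beads coated with glutathione captured GST-fused human transcription factors that had been expressed in yeast, and the factors were then given DNA barcodes and pooled with a tag-only sample. The pools were incubated with 200 nmole of a random double-stranded 16-mer DNA library in Tris/NaCl/DTT/glycerol buffer for 30 min at room temperature, washed, crosslinked with 0.1% formaldehyde and proximity-ligated with BsaI/T4 ligase at 37 °C for 1 h. PCR amplification and Illumina NextSeq500 sequencing came last. Binding signal is each hexamer's read frequency for a factor divided by its frequency for the tag-only sample.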

ETV3L = target: T2, ETV3L (Homo sapiens, UniProt Q6ZN32 1-361)
T2 sequence: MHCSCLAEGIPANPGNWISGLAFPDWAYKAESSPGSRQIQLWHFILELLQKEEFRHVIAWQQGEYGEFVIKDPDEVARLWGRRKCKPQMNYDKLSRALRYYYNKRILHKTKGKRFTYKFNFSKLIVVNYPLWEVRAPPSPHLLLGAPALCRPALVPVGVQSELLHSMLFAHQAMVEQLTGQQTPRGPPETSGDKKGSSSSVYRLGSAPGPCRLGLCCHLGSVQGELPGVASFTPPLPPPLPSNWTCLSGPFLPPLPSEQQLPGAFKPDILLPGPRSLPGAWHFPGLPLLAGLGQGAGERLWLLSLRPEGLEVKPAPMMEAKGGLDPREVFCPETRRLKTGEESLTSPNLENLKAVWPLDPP
Method in brief: as §1

ETS2 = target: T3, ETS2 (Homo sapiens, UniProt P15036 1-469)
T3 sequence: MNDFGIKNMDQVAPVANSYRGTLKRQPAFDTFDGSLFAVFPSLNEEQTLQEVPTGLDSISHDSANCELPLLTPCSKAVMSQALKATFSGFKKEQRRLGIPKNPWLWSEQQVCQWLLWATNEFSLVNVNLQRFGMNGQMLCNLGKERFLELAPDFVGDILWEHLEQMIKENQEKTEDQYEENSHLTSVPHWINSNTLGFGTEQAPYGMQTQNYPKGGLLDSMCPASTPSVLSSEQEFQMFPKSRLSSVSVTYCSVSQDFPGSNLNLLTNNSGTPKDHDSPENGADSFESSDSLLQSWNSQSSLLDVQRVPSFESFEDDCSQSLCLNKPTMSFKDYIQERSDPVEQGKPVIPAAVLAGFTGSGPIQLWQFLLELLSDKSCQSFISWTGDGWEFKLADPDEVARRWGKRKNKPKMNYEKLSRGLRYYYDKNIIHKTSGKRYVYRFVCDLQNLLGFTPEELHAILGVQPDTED
Method in brief: as §1

SPDEF = target: T4, SPDEF (Homo sapiens, UniProt O95238 1-335)
T4 sequence: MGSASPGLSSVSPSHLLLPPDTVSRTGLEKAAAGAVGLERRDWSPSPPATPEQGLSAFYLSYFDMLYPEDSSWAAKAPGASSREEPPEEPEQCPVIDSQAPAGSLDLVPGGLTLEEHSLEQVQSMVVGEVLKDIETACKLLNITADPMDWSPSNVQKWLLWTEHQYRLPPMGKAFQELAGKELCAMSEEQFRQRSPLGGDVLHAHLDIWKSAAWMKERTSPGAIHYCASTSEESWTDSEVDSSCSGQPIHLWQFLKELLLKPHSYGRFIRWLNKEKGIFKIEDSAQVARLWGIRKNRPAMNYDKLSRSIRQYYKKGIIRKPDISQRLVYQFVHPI
Method in brief: as §1

ETV7 = target: T5, ETV7 (Homo sapiens, UniProt Q9Y603 1-341)
T5 sequence: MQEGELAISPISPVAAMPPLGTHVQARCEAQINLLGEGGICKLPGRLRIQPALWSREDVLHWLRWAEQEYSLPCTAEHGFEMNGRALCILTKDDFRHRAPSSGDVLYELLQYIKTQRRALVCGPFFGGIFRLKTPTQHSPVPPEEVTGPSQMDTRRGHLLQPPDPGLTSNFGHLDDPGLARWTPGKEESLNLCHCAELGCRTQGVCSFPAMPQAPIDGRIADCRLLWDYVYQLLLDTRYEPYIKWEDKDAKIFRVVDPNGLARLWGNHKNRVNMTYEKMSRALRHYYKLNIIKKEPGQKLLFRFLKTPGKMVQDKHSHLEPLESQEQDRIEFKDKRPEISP
Method in brief: as §1

ELF5 = target: T6, ELF5 (Homo sapiens, UniProt Q9UKW6-2 1-255)
T6 sequence: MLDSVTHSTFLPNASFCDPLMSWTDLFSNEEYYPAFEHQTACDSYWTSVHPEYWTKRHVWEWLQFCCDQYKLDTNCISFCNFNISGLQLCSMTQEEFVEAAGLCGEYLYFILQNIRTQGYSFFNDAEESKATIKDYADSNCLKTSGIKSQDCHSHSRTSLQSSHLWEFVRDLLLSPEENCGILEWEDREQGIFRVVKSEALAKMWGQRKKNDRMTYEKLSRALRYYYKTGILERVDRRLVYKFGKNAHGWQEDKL
Method in brief: as §1

ETV3 = target: T7, ETV3 (Homo sapiens, UniProt P41162-2 1-143)
T7 sequence: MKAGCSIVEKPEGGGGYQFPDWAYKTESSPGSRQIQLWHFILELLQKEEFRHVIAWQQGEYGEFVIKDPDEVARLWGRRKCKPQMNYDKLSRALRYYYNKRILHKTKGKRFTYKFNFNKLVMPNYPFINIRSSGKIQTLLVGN
Method in brief: as §1

ETV6 = ETV6 (Homo sapiens, UniProt P41212 1-452)
ETV6, sequence (P41212 whole entry): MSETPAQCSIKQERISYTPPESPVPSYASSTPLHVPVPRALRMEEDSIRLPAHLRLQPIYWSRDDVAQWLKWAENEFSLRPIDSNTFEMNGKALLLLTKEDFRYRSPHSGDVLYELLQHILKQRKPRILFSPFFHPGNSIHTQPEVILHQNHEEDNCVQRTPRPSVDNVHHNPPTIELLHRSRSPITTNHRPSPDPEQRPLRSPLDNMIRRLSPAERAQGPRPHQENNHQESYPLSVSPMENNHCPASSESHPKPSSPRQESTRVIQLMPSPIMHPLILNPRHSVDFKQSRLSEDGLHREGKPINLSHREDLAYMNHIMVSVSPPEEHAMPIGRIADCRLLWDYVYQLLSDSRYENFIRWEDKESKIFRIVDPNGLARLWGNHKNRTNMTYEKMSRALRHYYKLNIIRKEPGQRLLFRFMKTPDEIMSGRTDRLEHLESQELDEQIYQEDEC
Method in brief: as §1

In the case of TTTAAA, the binding signal (ERF) is reported as 1.31 fold enrichment (6-mer frequency, TF over GST control), the binding signal (ETV3L) is reported as 1.35 fold enrichment (6-mer frequency, TF over GST control) and the binding signal (ETS2) is reported as 1.26 fold enrichment (6-mer frequency, TF over GST control). For the same sequence, the binding signal (SPDEF) was 1.16 fold enrichment (6-mer frequency, TF over GST control), the binding signal (ETV7) was 1.36 fold enrichment (6-mer frequency, TF over GST control) and the binding signal (ELF5) was 1.19 fold enrichment (6-mer frequency, TF over GST control). The binding signal (ETV3) was 1.22 fold enrichment (6-mer frequency, TF over GST control) and the binding signal (ETV6) was 1.27 fold enrichment (6-mer frequency, TF over GST control).
In the case of TAAGTA, the binding signal (ERF) is reported as 1.24 fold enrichment (6-mer frequency, TF over GST control), the binding signal (ETV3L) is reported as 1.22 fold enrichment (6-mer frequency, TF over GST control) and the binding signal (ETS2) is reported as 1.2 fold enrichment (6-mer frequency, TF over GST control). The binding signal (SPDEF) was 1.21 fold enrichment (6-mer frequency, TF over GST control), the binding signal (ETV7) was 1.13 fold enrichment (6-mer frequency, TF over GST control) and the binding signal (ELF5) was 1.25 fold enrichment (6-mer frequency, TF over GST control). The binding signal (ETV3) was 1.23 fold enrichment (6-mer frequency, TF over GST control) and the binding signal (ETV6) was 1.28 fold enrichment (6-mer frequency, TF over GST control).
With TATTCA the binding signal (ERF) was 1.36 fold enrichment (6-mer frequency, TF over GST control), the binding signal (ETV3L) was 1.43 fold enrichment (6-mer frequency, TF over GST control) and the binding signal (ETS2) was 1.34 fold enrichment (6-mer frequency, TF over GST control). The binding signal (SPDEF) was 1.28 fold enrichment (6-mer frequency, TF over GST control), the binding signal (ETV7) was 1.23 fold enrichment (6-mer frequency, TF over GST control) and the binding signal (ELF5) was 1.24 fold enrichment (6-mer frequency, TF over GST control). For the same sequence, the binding signal (ETV3) was 1.23 fold enrichment (6-mer frequency, TF over GST control) and the binding signal (ETV6) was 1.3 fold enrichment (6-mer frequency, TF over GST control).
For GCGACT, the binding signal (ERF) was 1.43 fold enrichment (6-mer frequency, TF over GST control), the binding signal (ETV3L) was 1.17 fold enrichment (6-mer frequency, TF over GST control) and the binding signal (ETS2) was 1.15 fold enrichment (6-mer frequency, TF over GST control). For the same sequence, the binding signal (SPDEF) was 1.13 fold enrichment (6-mer frequency, TF over GST control), the binding signal (ETV7) was 1.14 fold enrichment (6-mer frequency, TF over GST control) and the binding signal (ELF5) was 1.3 fold enrichment (6-mer frequency, TF over GST control). For the same sequence, the binding signal (ETV3) was 1.14 fold enrichment (6-mer frequency, TF over GST control) and the binding signal (ETV6) was 1.16 fold enrichment (6-mer frequency, TF over GST control).
For TTGTAT, the binding signal (ERF) was 1.28 fold enrichment (6-mer frequency, TF over GST control), the binding signal (ETV3L) was 1.37 fold enrichment (6-mer frequency, TF over GST control) and the binding signal (ETS2) was 1.4 fold enrichment (6-mer frequency, TF over GST control). The binding signal (SPDEF) was 1.41 fold enrichment (6-mer frequency, TF over GST control), the binding signal (ETV7) was 1.21 fold enrichment (6-mer frequency, TF over GST control) and the binding signal (ELF5) was 1.35 fold enrichment (6-mer frequency, TF over GST control). For the same sequence, the binding signal (ETV3) was 1.41 fold enrichment (6-mer frequency, TF over GST control) and the binding signal (ETV6) was 1.25 fold enrichment (6-mer frequency, TF over GST control).
CCTGGA was tested, and the binding signal (ERF) was 1.32 fold enrichment (6-mer frequency, TF over GST control), the binding signal (ETV3L) was 1.49 fold enrichment (6-mer frequency, TF over GST control) and the binding signal (ETS2) was 1.52 fold enrichment (6-mer frequency, TF over GST control). The binding signal (SPDEF) was 1.57 fold enrichment (6-mer frequency, TF over GST control), the binding signal (ETV7) was 1.34 fold enrichment (6-mer frequency, TF over GST control) and the binding signal (ELF5) was 1.74 fold enrichment (6-mer frequency, TF over GST control). For the same sequence, the binding signal (ETV3) was 1.37 fold enrichment (6-mer frequency, TF over GST control) and the binding signal (ETV6) was 1.44 fold enrichment (6-mer frequency, TF over GST control).
With AATTAA the binding signal (ERF) was 1.31 fold enrichment (6-mer frequency, TF over GST control), the binding signal (ETV3L) was 1.2 fold enrichment (6-mer frequency, TF over GST control) and the binding signal (ETS2) was 1.24 fold enrichment (6-mer frequency, TF over GST control). For the same sequence, the binding signal (SPDEF) was 1.17 fold enrichment (6-mer frequency, TF over GST control), the binding signal (ETV7) was 1.2 fold enrichment (6-mer frequency, TF over GST control) and the binding signal (ELF5) was 1.23 fold enrichment (6-mer frequency, TF over GST control). For the same sequence, the binding signal (ETV3) was 1.25 fold enrichment (6-mer frequency, TF over GST control) and the binding signal (ETV6) was 1.32 fold enrichment (6-mer frequency, TF over GST control).
TAGTGG was tested, and the binding signal (ERF) was 1.18 fold enrichment (6-mer frequency, TF over GST control), the binding signal (ETV3L) was 1.15 fold enrichment (6-mer frequency, TF over GST control) and the binding signal (ETS2) was 1.28 fold enrichment (6-mer frequency, TF over GST control). The binding signal (SPDEF) was 1.1 fold enrichment (6-mer frequency, TF over GST control), the binding signal (ETV7) was 1.17 fold enrichment (6-mer frequency, TF over GST control) and the binding signal (ELF5) was 1.12 fold enrichment (6-mer frequency, TF over GST control). The binding signal (ETV3) was 1.1 fold enrichment (6-mer frequency, TF over GST control) and the binding signal (ETV6) was 1.16 fold enrichment (6-mer frequency, TF over GST control).
With CCTGAT the binding signal (ERF) was 1.5 fold enrichment (6-mer frequency, TF over GST control), the binding signal (ETV3L) was 1.36 fold enrichment (6-mer frequency, TF over GST control) and the binding signal (ETS2) was 1.46 fold enrichment (6-mer frequency, TF over GST control). For the same sequence, the binding signal (SPDEF) was 1.59 fold enrichment (6-mer frequency, TF over GST control), the binding signal (ETV7) was 1.29 fold enrichment (6-mer frequency, TF over GST control) and the binding signal (ELF5) was 1.64 fold enrichment (6-mer frequency, TF over GST control). The binding signal (ETV3) was 1.43 fold enrichment (6-mer frequency, TF over GST control) and the binding signal (ETV6) was 1.41 fold enrichment (6-mer frequency, TF over GST control).
